Laboratory results reported in PubChem BioAssay (NCATS).
Records with an inconclusive call do not appear. The source made the active and inactive calls. Calls come from the whole dose curve; as a rule, active = well fitted inhibition curve with a large enough effect; inconclusive = small, poorly fitted or top-dose-only effect; inactive = flat fitted curve, though single readings scatter.

Experiments:
Experiment in all cases: qHTS profiling for inhibitors of Plasmodium falciparum proliferation (AID 504749); note: nearly all actives have a fitted effect of over 60% in size
Details in all cases: P. falciparum in erythrocytes, SYBR Green DNA, 72 h; series mostly up to 28.7 µM
HB3 = tested on: HB3
Outline: (§1)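 P. falciparum-infected erythrocytes (0.3% parasitemia, 2.5% hematocrit) incubated with compound 72 h at 37 C, 5% CO2. Parasite DNA detected by SYBR Green after lysis, overnight at room temperature; normalised to 0.29 uM artemisinin and DMSO.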

ICS = tested on: ICS
Outline: as §1

JCK = tested on: JCK
Outline: as §1

N140 = tested on: N140
Outline: as §1

P93_24 = tested on: P93_24
Outline: as §1

P94_40 = tested on: P94_40
Outline: as §1

PAD = tested on: PAD
Outline: as §1

PC26 = tested on: PC26
Outline: as §1

GB4 = tested on: GB4
Outline: as §1

PC15 = tested on: PC15
Outline: as §1

Measured: Potency
Potency is the fitted concentration of half-maximal effect.

C=CCN1CC[C@]23CCCCC2[C@H]1Cc1ccc(O)cc13 (some centres undefined)
inactive: HB3 | ICS | JCK | N140 | P93_24 | P94_40 | PAD | PC26

O=[N+]([O-])c1ccc([As](=O)(O)O)cc1
active: GB4 8.49 µM | HB3 12.6 µM | ICS 8.91 µM | N140 4.47 µM | P93_24 5.01 µM | P94_40 7.08 µM | PAD 7.94 µM | PC26 13.5 µM

CC(=O)OCC1=C(C(=O)O)N2C(=O)[C@@H](N)[C@@H]2SC1
inactive: GB4 | HB3 | ICS | JCK | PC15 | PC26

C#CC1(O)CCC2C3CCC4=CC(=O)CCC4(C)C3CCC21C (centres undefined)
inactive: GB4 | HB3 | ICS | JCK | N140 | P93_24 | P94_40 | PAD | PC15 | PC26

c1ccc(C2(c3ccccc3)CC2C2=NCCN2)cc1 (centres undefined)
inactive: HB3 | JCK | N140 | P93_24 | P94_40 | PAD | PC26
active: PC15 5.62 µM

O=C(O)COc1ccccc1
inactive: GB4 | HB3 | ICS | JCK | N140 | P93_24 | P94_40 | PAD | PC15 | PC26

CCCCCCCCCC(CC)c1ccc(S(=O)(=O)O)cc1 (centres undefined)
inactive: GB4 | HB3 | ICS | JCK | N140 | P93_24 | P94_40 | PAD | PC15 | PC26

CC(C)NC(C)Cc1ccc(I)cc1 (centres undefined)
inactive: HB3 | ICS | JCK | N140 | P93_24 | P94_40 | PAD | PC15

NC(=O)CN1CC(O)CC1=O (centres undefined)
inactive: GB4 | HB3 | ICS | JCK | N140 | P93_24 | P94_40 | PAD | PC15 | PC26

CCCCCCCCCCCCCCCC[N+](C)(C)C
active: GB4 4.78 µM | ICS 7.08 µM

CN(C)[C@@H]1C(=O)C(C(N)=O)=C(O)[C@@]2(O)C(=O)C3=C(O)c4c(O)cccc4[C@@](C)(O)[C@H]3[C@H](O)[C@@H]12
inactive: JCK | PC15 | PC26

NC1=NC(=O)N2CC12 (centres undefined)
inactive: JCK | N140 | PC15
active: ICS 11.2 µM

COC(=O)c1cncn1C(C)c1ccccc1 (centres undefined)
inactive: GB4 | PC26

Cc1cc(O)ccc1Cl
inactive: GB4 | HB3 | ICS | JCK | N140 | P93_24 | PAD | PC15 | PC26

CN1C2CCC1CC(OC(=O)c1cc(Cl)cc(Cl)c1)C2 (centres undefined)
inactive: GB4 | HB3 | JCK | N140 | P93_24 | P94_40 | PAD | PC15 | PC26

CN[C@@H]1C[C@@H](c2ccc(Cl)c(Cl)c2)c2ccccc21
active: ICS 10 µM
inactive: JCK

C1CCC(NC2CCCCC2)CC1
inactive: GB4 | HB3 | ICS | JCK | N140 | P93_24 | P94_40 | PAD | PC15 | PC26

CCCCc1ccc(C(=O)O)nc1
inactive: GB4 | HB3 | ICS | JCK | N140 | P93_24 | P94_40 | PAD | PC15 | PC26

CC(=O)[O][Hg][c]1ccccc1
active: GB4 4.26 µM | HB3 6.31 µM | ICS 3.55 µM | JCK 3.98 µM | N140 3.55 µM | P93_24 5.01 µM | P94_40 3.55 µM | PAD 6.31 µM | PC15 3.55 µM | PC26 6.75 µM

COC(=O)[C@@H](N)CCCN=C(N)N[N+](=O)[O-]
inactive: GB4 | HB3 | ICS | JCK | N140 | P93_24 | P94_40 | PAD | PC15 | PC26

CCCN1CCC[C@H](c2cccc(O)c2)C1
inactive: HB3 | JCK | N140 | P93_24 | P94_40 | PAD | PC15 | PC26

O=C(O)C(Cl)Cl
inactive: GB4 | HB3 | ICS | JCK | N140 | P93_24 | P94_40 | PAD | PC15 | PC26

CC[N+]1(CCOC(=O)C(O)(c2ccccc2)c2ccccc2)CCCCC1
inactive: GB4 | HB3 | ICS | JCK | N140 | P94_40 | PAD | PC15 | PC26

Cc1ccc(Cl)c(O)c1
inactive: GB4 | HB3 | ICS | JCK | N140 | P93_24 | P94_40 | PAD | PC15 | PC26

COC(C)(C)CCCC(C)C/C=C/C(C)=C/C(=O)OC(C)C (centres undefined)
active: P93_24 8.91 µM

C[C@]12CCC(=O)C(O)=C1CC[C@@H]1[C@H]3CCC(=O)[C@@]3(C)CC[C@@H]12
inactive: GB4 | HB3 | ICS | JCK | PAD | PC15 | PC26
